# Measurements published in PubChem BioAssay (EPA / NIEHS).
# “And” between values parts separate entries of the source, which are not always exact repeats. Equal entries are not always repeated. Results filed as inconclusive are left out. Where a structure was tested more than once in an assay, its records may differ in their call. The source made the active and inactive calls. The calls were made as follows: active = hit-call score of the fitted dose curve at least 0.9, where 1 is the maximum; inconclusive = response in the unintended direction; inactive = score below 0.9.
# Tests used:
# [1] = target: Norway rat Vesicular Monoamine Transporter (VMAT2), neurotransmitter transporter, Slc18a2 (gene 25549) (UniProt Q01827); assay: NVS_TR_rVMAT2: NovaScreen (NVS) Transporter Assay for Norway rat Vesicular Monoamine Transporter (VMAT2), neurotransmitter transporter (AID 2283376);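 also: actives lower the bound radioligand signal below the DMSO level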
# Outline: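 Rat forebrain tissue preparation used in a cell-free radioligand binding format; displacement read by filter-based scintillation counting 1 hour after dosing. Primary screen in duplicate at 25 uM, actives then run in concentration series; loss of signal versus DMSO baseline.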
# [2] = TOX21_p53_BLA_p2_viability: Viability Assessment in the Tox21 HCT-116 p53 Agonism Beta-lactamase Assay, Phase 2 (AID 2283591);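 also: compound exposure lasted 16 h at 37 °C; actives lower the ATP signal meaning cytotoxicity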
# Outline: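 HCT-116 p53-bla cells (4000/well) rested 5 h at 37C, then received compounds in DMSO (217-fold dilution) for 16 h at 37C, 5% CO2. After the CCF4 read, CellTiter-Glo was added; ATP luminescence was read after 30 min at room temperature.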
# [3] = target: Cellular tumor antigen p53 (Homo sapiens) (UniProt P04637); assay: TOX21_p53_BLA_p2_ratio: Tox21 HCT-116 p53 Agonism Beta-lactamase Assay, Ratio, Phase 2 (AID 2283592)
# Outline: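 In this cell-based reporter format, HCT116 cells were dosed with chemicals delivered from DMSO by 217-fold dilution and incubated 16 h at 37C. Emission at 460 and 530 nm after 2 h CCF4-AM loading provided the ratio, fitted upward versus DMSO.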
# [4] = TOX21_p53_BLA_p3_viability: Viability Assessment in the Tox21 HCT-116 p53 Agonism Beta-lactamase Assay, Phase 3 (AID 2283593);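 also: cells exposed to compound for 16 h before reading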
# Outline: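 HCT-116 cells (4000/well) rested 5 h at 37C, then got DMSO compounds by pin tool (217-fold dilution) for 16 h at 37C, 5% CO2. After the bla read, CellTiter-Glo was added and luminescence read at 30 min, room temperature.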
# [5] = target: Cellular tumor antigen p53 (Homo sapiens) (UniProt P04637); assay: TOX21_p53_BLA_p3_ratio: Tox21 HCT-116 p53 Agonism Beta-lactamase Assay, Ratio, Phase 3 (AID 2283596)
# Outline: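 HCT116 p53-bla cells (4000/well) given compound in DMSO (217-fold dilution) after 5 h, incubated 16 h at 37C. CCF4-AM substrate 2 h at room temperature; 460/530 nm emission ratio, gain fitted against DMSO.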
# [6] = TOX21_p53_BLA_p4_viability: Viability Assessment in the Tox21 HCT-116 p53 Agonism Beta-lactamase Assay, Phase 4 (AID 2283597);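 also: hits lower the luminescence signal meaning cytotoxicity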
# Outline: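 We seeded HCT116 p53 reporter cells at 4000/well and waited 5 h. We then added compounds in DMSO at a 217-fold dilution and incubated for 16 h. Viability was read as CellTiter-Glo luminescence after 30 min at RT.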
# [7] = target: Cellular tumor antigen p53 (Homo sapiens) (UniProt P04637); assay: TOX21_p53_BLA_p5_ratio: Tox21 HCT-116 p53 Agonism Beta-lactamase Assay, Ratio, Phase 5 (AID 2283599)
# Outline: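 HCT-116 cells carrying a p53-inducible beta-lactamase reporter were seeded at 4000 cells/well and dosed after 5 h with compound in DMSO (217-fold dilution). After 16 h at 37C, CCF4-AM substrate was added for 2 h, and the 460/530 nm emission ratio was scored as gain-of-signal versus DMSO.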
# [8] = TOX21_p53_BLA_p5_viability: Viability Assessment in the Tox21 HCT-116 p53 Agonism Beta-lactamase Assay, Phase 5 (AID 2283600)
# Outline: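 Compounds, pinned from DMSO at 217-fold dilution, were left on the cells for 16 h. The viability endpoint was ATP content measured by CellTiter-Glo luminescence, where falling signal reflects cytotoxicity.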
# [9] = target: Cellular tumor antigen p53 (Homo sapiens) (UniProt P04637); assay: TOX21_p53_BLA_p4_ratio: Tox21 HCT-116 p53 Agonism Beta-lactamase Assay, Ratio, Phase 4 (AID 2283601)
# Outline: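 HCT116 cells carrying an inducible beta-lactamase reporter were plated at 4000 cells/well, rested 5 h, then exposed to compounds in DMSO (217-fold dilution) for 16 h at 37C. CCF4-AM substrate was loaded 2 h at room temperature; 460/530 nm emission ratio scored gain-of-signal versus DMSO.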
# Cellular tumor antigen p53 (Homo sapiens), sequence (P04637 whole entry, looked up): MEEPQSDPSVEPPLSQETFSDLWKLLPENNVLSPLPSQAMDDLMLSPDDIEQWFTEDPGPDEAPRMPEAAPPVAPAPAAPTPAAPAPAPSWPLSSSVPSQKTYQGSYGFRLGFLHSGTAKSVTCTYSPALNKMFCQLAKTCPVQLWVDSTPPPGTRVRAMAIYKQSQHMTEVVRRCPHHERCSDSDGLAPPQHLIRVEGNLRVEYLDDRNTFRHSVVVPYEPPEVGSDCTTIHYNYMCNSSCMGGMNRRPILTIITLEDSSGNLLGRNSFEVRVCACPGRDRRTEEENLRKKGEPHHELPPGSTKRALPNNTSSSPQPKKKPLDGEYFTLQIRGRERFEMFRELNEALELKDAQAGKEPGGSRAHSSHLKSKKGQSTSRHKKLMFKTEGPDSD
# Norway rat Vesicular Monoamine Transporter (VMAT2), neurotransmitter transporter, Slc18a2 (gene 25549), sequence (Q01827 whole entry, looked up): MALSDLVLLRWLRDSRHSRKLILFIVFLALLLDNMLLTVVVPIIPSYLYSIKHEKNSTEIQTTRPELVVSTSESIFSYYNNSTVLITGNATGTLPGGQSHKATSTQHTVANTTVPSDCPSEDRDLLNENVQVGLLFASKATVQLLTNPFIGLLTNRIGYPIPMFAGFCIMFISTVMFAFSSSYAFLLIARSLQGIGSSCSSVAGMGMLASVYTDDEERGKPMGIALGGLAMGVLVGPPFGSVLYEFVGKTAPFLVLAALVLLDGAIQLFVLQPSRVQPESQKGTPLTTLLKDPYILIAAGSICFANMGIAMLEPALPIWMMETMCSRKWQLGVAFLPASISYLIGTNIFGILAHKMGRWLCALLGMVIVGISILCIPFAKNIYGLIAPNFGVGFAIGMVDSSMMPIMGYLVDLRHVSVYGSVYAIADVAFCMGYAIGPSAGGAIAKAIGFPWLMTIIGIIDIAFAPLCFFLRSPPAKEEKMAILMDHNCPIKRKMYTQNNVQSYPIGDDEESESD
smiles,measurement,setting,value
CN(C)c1ccc(C(=C2C=CC(=[N+](C)C)C=C2)c2ccccc2)cc1,outcome,[1],inactive
Oc1cc[c]([Hg][Cl])cc1,AC50,[2],20.9 µM (active) and 10.7 µM (active)
same,AC50,[3],13.9 µM (active)
same,outcome,[3],inactive
same,AC50,[4],41.6 µM (active) and 18.9 µM (active)
same,AC50,[5],30.1 µM (active) and 35.2 µM (active)
same,AC50,[6],20.4 µM (active) and 9.85 µM (active)
same,AC50,[7],39.2 µM (active) and 17.4 µM (active)
same,AC50,[8],25.3 µM (active) and 10.5 µM (active)
same,AC50,[9],41 µM (active) and 19.2 µM (active)
c1ccc(-c2nc3ccccc3[nH]2)cc1,AC50,[1],6.56 µM (active)
CC(C)(C)CC(C)(C)c1ccc(OCCOCC[N+](C)(C)Cc2ccccc2)cc1,outcome,[1],inactive
O=C1C[C@@H]2OCC=C3CN4CC[C@]56c7ccccc7N1[C@H]5[C@H]2[C@H]3C[C@H]46 (tested in a mixture with another compound),outcome,[2],inactive
same,outcome,[3],inactive
same,AC50,[4],41.2 µM (active)
same,outcome,[4],inactive
same,AC50,[5],36.6 µM (active)
same,outcome,[5],inactive
same,outcome,[6],inactive
same,outcome,[7],inactive
same,outcome,[8],inactive
same,outcome,[9],inactive
CCOC(=O)C=Cc1ccccc1,outcome,[1],inactive
CC(C)CCCCCCOC(=O)c1ccc(C(=O)OCCCCCCC(C)C)c(C(=O)OCCCCCCC(C)C)c1,outcome,[1],inactive
CC[N+](CC)(CC(=O)Nc1c(C)cccc1C)Cc1ccccc1,outcome,[1],inactive
CCOCN(C(=O)CS(=O)(=O)O)c1c(C)cccc1CC,outcome,[1],inactive
C[Si](C)O[Si](C)C,outcome,[1],inactive
CCCCON=O,outcome,[2],inactive
same,outcome,[3],inactive
CCCCC(CC)C(=O)O (configuration not stated),outcome,[1],inactive
CN(c1nccc(=O)[nH]1)C1CCN(c2nc3ccccc3n2Cc2ccc(F)cc2)CC1,outcome,[1],inactive
CC(CC(C#N)(c1ccccc1)c1ccccc1)N(C)C (configuration not stated),outcome,[2],inactive
